ChEMBL document CHEMBL1961873, “Compounds: GSK PKIS; Assays: Nanosyn kinase panel” (2012)

Tests used:
[1] = biological target: T1, Tyrosine-protein kinase receptor TYRO3 (Homo sapiens) (UniProt Q06418); details: at 1 µM
T1 sequence (whole entry): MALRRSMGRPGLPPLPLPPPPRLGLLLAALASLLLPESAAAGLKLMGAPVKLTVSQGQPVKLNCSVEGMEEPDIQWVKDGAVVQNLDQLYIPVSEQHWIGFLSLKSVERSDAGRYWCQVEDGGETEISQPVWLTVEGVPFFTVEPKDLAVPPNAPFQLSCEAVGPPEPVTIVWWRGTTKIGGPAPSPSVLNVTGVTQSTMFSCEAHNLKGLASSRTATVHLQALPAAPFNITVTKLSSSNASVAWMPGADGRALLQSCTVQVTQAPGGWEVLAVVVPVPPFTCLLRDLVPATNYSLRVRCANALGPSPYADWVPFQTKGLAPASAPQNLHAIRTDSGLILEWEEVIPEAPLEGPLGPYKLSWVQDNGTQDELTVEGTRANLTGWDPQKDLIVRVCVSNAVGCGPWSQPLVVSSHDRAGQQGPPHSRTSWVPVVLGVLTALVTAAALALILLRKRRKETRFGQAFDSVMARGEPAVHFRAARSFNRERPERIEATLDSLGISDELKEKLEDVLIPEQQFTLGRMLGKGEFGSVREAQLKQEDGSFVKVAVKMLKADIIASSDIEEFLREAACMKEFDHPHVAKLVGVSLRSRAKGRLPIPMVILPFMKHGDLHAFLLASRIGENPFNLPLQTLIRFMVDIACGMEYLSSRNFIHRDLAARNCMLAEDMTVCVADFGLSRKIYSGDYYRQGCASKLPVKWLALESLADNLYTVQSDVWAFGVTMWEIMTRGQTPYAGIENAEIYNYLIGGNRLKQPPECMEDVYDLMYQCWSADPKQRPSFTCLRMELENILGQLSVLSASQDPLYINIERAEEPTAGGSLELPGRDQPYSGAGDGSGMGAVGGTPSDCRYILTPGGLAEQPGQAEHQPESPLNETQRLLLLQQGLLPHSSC

[2] = biological target: Tyrosine-protein kinase Yes (Homo sapiens) (UniProt P07947); details: at 0.1 µM
Sequence of Tyrosine-protein kinase Yes (Homo sapiens) (P07947 2-543 limits assumed): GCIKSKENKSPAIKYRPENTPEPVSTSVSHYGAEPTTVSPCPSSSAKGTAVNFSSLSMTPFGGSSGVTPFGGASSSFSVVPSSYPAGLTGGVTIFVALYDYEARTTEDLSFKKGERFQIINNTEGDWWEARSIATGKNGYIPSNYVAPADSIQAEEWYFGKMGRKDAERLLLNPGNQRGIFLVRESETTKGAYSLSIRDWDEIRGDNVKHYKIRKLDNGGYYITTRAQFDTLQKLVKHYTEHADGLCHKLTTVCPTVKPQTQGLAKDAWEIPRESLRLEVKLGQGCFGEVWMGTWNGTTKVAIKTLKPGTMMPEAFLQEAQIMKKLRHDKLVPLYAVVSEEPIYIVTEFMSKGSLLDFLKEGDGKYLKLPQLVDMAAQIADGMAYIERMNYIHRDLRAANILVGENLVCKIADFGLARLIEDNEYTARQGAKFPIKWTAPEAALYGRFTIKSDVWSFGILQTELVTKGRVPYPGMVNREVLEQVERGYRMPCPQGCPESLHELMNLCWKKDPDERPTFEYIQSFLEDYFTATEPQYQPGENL

[3] = biological target: Tyrosine-protein kinase Yes (Homo sapiens) (UniProt P07947); details: at 1 µM
[4] = biological target: T2, Tyrosine-protein kinase ZAP-70 (Homo sapiens) (UniProt P43403); details: at 0.1 µM
T2 sequence (whole entry): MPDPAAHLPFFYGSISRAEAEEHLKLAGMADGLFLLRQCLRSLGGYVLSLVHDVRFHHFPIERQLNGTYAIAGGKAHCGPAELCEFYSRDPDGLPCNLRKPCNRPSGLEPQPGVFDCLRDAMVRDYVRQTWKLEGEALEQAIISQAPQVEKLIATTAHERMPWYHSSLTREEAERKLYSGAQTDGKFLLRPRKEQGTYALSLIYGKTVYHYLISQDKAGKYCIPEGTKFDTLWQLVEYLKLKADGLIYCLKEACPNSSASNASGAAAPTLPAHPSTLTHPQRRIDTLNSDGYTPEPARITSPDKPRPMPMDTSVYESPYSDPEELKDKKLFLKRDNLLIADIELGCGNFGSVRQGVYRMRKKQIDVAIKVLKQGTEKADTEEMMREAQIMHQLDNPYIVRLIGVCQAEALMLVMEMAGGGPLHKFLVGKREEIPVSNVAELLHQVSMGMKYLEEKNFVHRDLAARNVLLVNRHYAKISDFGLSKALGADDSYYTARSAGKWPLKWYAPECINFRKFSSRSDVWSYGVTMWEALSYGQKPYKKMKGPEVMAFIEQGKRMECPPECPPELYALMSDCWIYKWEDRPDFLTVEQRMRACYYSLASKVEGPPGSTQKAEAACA

[5] = biological target: T2, Tyrosine-protein kinase ZAP-70 (Homo sapiens); details: at 1 µM
[6] = biological target: Serine/threonine-protein kinase B-raf (Homo sapiens) (UniProt P15056); details: at 0.1 µM
Sequence of Serine/threonine-protein kinase B-raf (Homo sapiens) (P15056 whole entry): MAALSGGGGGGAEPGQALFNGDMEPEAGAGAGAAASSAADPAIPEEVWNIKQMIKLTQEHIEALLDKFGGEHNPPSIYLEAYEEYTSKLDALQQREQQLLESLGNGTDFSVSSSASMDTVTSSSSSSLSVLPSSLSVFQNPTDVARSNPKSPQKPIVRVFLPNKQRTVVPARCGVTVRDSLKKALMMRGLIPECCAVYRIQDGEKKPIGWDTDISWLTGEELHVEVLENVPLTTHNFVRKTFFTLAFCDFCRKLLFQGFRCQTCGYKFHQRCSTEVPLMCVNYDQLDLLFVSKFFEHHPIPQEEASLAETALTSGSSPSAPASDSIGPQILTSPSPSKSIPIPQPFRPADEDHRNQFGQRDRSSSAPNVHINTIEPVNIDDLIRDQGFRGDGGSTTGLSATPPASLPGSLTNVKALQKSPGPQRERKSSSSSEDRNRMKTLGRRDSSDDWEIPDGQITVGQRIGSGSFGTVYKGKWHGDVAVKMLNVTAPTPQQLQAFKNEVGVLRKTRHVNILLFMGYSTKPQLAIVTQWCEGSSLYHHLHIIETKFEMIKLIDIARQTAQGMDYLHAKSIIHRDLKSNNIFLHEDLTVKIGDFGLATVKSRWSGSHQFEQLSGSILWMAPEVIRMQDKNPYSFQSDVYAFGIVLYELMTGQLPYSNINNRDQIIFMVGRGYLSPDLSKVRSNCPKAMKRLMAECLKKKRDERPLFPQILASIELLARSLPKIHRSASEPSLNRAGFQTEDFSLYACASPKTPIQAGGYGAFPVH

[7] = biological target: Serine/threonine-protein kinase B-raf (Homo sapiens) (UniProt P15056); details: at 1 µM
[8] = test system: Serine/threonine-protein kinase B-raf (Homo sapiens), P15056 [V600E]; details: at 0.1 µM
Sequence of Serine/threonine-protein kinase B-raf (Homo sapiens), P15056 [V600E] (P15056 whole entry V600E): as the sequence (P15056 whole entry) above, with V600E counted along it

[9] = test system: Serine/threonine-protein kinase B-raf (Homo sapiens), P15056 [V600E]; details: at 1 µM
[10] = biological target: RAF proto-oncogene serine/threonine-protein kinase (Homo sapiens) (UniProt P04049); details: at 0.1 µM
Sequence of RAF proto-oncogene serine/threonine-protein kinase (Homo sapiens) (P04049 whole entry): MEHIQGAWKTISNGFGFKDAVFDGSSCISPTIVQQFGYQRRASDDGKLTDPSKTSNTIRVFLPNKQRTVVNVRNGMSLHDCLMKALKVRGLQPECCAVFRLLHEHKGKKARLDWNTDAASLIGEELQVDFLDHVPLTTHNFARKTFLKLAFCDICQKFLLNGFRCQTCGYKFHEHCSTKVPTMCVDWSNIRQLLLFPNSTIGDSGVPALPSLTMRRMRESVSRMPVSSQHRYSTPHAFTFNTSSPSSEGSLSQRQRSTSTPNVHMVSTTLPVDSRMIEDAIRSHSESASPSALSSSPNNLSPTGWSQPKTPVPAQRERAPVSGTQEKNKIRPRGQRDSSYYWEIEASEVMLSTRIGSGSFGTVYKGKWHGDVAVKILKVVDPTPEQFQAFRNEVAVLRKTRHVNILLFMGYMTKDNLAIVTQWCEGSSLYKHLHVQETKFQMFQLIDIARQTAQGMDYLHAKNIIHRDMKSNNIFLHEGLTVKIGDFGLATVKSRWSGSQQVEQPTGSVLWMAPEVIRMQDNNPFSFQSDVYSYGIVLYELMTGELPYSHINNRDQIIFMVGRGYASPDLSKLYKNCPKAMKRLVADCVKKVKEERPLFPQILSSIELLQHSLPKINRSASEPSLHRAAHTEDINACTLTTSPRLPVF

[11] = biological target: RAF proto-oncogene serine/threonine-protein kinase (Homo sapiens) (UniProt P04049); details: at 1 µM
[12] = biological target: T3, Interleukin-1 receptor-associated kinase 4 (Homo sapiens) (UniProt Q9NWZ3); details: at 0.1 µM
T3 sequence (whole entry): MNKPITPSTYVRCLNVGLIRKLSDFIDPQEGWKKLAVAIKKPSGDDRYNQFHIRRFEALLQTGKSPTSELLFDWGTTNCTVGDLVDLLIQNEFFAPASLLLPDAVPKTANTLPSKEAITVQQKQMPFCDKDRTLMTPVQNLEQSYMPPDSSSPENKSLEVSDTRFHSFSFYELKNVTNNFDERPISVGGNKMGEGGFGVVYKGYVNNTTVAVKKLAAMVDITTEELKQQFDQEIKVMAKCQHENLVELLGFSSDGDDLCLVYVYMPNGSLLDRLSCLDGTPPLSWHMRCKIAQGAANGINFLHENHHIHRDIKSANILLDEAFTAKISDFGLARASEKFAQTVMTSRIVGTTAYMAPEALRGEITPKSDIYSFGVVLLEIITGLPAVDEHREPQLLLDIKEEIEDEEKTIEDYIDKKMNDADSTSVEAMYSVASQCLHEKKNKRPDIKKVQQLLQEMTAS

[13] = biological target: T3, Interleukin-1 receptor-associated kinase 4 (Homo sapiens); details: at 1 µM
[14] = biological target: Leucine-rich repeat serine/threonine-protein kinase 2 (Homo sapiens) (UniProt Q5S007); details: at 0.1 µM
Sequence of Leucine-rich repeat serine/threonine-protein kinase 2 (Homo sapiens) (Q5S007 whole entry): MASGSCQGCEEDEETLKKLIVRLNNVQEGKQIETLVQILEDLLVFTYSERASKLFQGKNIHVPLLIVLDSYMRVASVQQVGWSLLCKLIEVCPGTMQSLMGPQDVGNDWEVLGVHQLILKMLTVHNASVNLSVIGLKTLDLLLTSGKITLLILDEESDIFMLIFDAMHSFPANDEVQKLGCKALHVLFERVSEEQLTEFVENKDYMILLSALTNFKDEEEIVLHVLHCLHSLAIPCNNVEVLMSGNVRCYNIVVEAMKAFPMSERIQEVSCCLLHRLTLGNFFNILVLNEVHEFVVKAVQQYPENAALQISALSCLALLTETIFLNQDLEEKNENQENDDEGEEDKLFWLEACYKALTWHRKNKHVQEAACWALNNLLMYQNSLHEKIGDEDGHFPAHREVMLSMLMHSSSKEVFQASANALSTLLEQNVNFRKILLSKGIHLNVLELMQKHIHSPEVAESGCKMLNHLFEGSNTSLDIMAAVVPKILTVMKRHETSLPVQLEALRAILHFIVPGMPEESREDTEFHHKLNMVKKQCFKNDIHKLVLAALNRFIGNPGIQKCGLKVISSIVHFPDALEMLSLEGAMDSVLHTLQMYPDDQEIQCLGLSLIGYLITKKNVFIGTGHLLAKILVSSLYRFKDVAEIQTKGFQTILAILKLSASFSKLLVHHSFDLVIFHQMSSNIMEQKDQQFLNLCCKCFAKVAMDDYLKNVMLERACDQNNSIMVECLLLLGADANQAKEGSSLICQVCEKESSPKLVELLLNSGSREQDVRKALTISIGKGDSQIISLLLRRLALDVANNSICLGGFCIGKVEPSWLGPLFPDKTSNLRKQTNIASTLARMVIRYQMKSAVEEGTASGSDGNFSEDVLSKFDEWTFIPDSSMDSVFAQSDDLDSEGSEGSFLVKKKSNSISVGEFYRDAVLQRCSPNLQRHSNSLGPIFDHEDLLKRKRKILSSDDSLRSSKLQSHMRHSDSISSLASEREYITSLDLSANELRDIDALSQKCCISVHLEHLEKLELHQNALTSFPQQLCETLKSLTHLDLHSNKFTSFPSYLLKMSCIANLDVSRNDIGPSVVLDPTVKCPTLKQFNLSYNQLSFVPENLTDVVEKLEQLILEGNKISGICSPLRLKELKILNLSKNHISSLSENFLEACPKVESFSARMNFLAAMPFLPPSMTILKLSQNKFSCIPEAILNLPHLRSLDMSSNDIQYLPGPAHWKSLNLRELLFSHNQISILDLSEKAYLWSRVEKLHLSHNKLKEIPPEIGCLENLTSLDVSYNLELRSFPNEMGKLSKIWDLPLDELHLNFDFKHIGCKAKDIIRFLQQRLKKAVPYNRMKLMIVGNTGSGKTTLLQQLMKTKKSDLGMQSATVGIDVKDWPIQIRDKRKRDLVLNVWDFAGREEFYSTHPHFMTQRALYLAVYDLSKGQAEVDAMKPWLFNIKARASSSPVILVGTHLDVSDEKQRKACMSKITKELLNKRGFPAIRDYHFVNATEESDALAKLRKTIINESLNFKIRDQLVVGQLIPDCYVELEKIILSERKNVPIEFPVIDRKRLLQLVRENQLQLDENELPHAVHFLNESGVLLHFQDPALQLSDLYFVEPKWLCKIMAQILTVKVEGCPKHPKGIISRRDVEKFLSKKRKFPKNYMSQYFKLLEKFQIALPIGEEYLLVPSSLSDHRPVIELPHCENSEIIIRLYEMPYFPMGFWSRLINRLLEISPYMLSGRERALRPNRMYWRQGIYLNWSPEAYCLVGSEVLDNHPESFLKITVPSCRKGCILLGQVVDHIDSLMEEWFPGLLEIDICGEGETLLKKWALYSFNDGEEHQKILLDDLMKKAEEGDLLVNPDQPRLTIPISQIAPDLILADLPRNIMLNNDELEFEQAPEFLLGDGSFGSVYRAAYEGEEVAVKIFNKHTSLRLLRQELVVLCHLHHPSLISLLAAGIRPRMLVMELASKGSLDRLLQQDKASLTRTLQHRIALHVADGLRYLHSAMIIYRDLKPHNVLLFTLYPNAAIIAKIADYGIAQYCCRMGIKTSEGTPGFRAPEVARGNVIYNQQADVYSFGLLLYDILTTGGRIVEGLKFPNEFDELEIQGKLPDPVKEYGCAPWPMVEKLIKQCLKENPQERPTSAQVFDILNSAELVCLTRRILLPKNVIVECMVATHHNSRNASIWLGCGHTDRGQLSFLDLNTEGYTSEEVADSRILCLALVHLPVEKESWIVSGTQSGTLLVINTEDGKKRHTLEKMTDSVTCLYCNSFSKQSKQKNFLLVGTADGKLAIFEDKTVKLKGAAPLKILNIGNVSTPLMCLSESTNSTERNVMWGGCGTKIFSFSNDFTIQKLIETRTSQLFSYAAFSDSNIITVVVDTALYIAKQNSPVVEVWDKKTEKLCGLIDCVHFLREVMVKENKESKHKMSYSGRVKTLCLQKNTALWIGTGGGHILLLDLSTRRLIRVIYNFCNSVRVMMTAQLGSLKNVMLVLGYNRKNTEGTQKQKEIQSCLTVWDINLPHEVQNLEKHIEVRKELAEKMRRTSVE

[15] = biological target: Leucine-rich repeat serine/threonine-protein kinase 2 (Homo sapiens) (UniProt Q5S007); details: at 1 µM
[16] = test system: Leucine-rich repeat serine/threonine-protein kinase 2 (Homo sapiens), Q5S007 [G2019S]; details: at 0.1 µM
Sequence of Leucine-rich repeat serine/threonine-protein kinase 2 (Homo sapiens), Q5S007 [G2019S] (Q5S007 whole entry G2019S): as the sequence (Q5S007 whole entry) above, with G2019S counted along it

[17] = test system: Leucine-rich repeat serine/threonine-protein kinase 2 (Homo sapiens), Q5S007 [G2019S]; details: at 1 µM

Compound	inhibition [1] [%]	inhibition [2] [%]	inhibition [3] [%]	inhibition [4] [%]	inhibition [5] [%]	inhibition [6] [%]	inhibition [7] [%]	inhibition [8] [%]	inhibition [9] [%]	inhibition [10] [%]	inhibition [11] [%]	inhibition [12] [%]	inhibition [13] [%]	inhibition [14] [%]	inhibition [15] [%]	inhibition [16] [%]	inhibition [17] [%]
NS(=O)(=O)c1cccc(Nc2cc(-c3ccc(F)cc3)n[nH]2)c1	19.7	2.67	12.1	1.39	2.54	5.14	4.96	3.81	5.31	0.49	-8.3	-1.86	1.25	4.6	10.5	5.16	12.2
COc1cccc(-n2nc(C)c3c(N/N=C(\C)c4ccncc4)ncnc32)c1	2.25	1.18	0.82	0.82	2.35	0.14	-1.61	0.28	-0.78	-2.44	-2.83	-0.08	0.93	2.29	4.69	2.88	4.64
Oc1cccc(-c2nc(-c3ccccc3)[nH]c2-c2ccncc2)c1	9.74	4.12	21.9	3.06	3.35	14.5	30	12.8	28.9	1.16	12.2	-4.12	2.23	4.13	8.56	4.27	8.9
CN(C)CCCn1c(-c2nonc2N)nc2cnccc21	1.97	0.2	0.44	1.32	0.96	5.59	6.07	5.51	5.34	7.16	1.81	4.22	1.99	3.63	2.14	2.04	2.51
Cc1ccc(O)cc1Nc1ccnc2ccc(S(C)(=O)=O)cc12	19.1	89.3	99	2.4	1.31	15.3	32.5	13.8	26	-4.03	9.12	4.59	3.6	4.8	18.7	12.5	48
O=C1Nc2ccccc2/C1=C/Nc1ccc2[nH]c(=O)[nH]c2c1	21.6	6.92	27.2	3.11	7.45	9.63	10.4	8.7	8.75	0.68	-0.47	2.93	2.88	3.06	14.1	6.22	35
Cc1cc(O)cc(C)c1/C=C/c1cncc(C(=O)N(C)C)c1	2.81	0.44	1.22	1.81	2.36	3.04	3.56	4.11	3.14	6.23	-5.4	-1.62	2.21	4.81	7.82	3.29	7.6
Cc1cc(Cl)cc2c1NC(=O)C2=NNc1ccc(S(N)(=O)=O)cc1	3.93	0.95	2.2	1.82	1.81	4.13	1.81	4.19	2.74	0.2	3.57	3.1	1.43	0.71	2.23	1.78	4.5
CN(c1ccc(NC(=O)Nc2ccc(OC(F)(F)F)cc2)cc1)c1ccnc(Nc2cccc(S(N)(=O)=O)c2)n1	27.2	15.5	65.2	-0.16	3.87	5.02	22.7	4.82	18	-2.25	-4.06	1.26	2.86	4.25	27.6	3.86	17.2
CN(C)C(=O)O[C@H]1CN[C@H](C#Cc2cc3ncnc(Nc4ccc(OCc5cccc(F)c5)c(Cl)c4)c3s2)C1	2.13	1.37	3.86	0.97	3.33	3.09	6.19	3.55	5.77	3.11	5.68	-3.18	1.16	1.64	2.05	4.13	6.83
CCn1c(-c2nonc2N)nc2c(C#CC(C)(C)O)nc(OCCNC)cc21	3.31	3.64	3.28	1.77	1.49	6.22	7.65	3.6	3.03	0.76	0.54	2.16	3.06	-2.14	0.49	-0.46	2.51
N#Cc1cccc(Nc2nccc(-c3cnn4ncccc34)n2)c1	47.8	5.64	37	3.19	13.3	19.5	65.2	18.8	65	-0.47	0.47	4.11	15.1	4.57	19.8	7.72	40.4
NS(=O)(=O)c1ccc(NC=C2C(=O)Nc3ccc4ncsc4c32)cc1	42.4	9.65	41.5	3.29	11.9	15.4	60.5	16.6	61.2	11.6	-1.97	0.1	4.43	23.9	78.8	48.8	59.7
C[C@@H](Oc1cc(-n2cnc3ccc(OCC4CCN(C)CC4)cc32)sc1C(N)=O)c1ccccc1C(F)(F)F	6.92	4.36	13.2	-2.7	-1.19	-0.94	-2.8	-0.73	0.84	12.6	1.99	0.42	9.77	6.53	26.4	7.39	31
Nc1ccc(C#Cc2cncnc2Nc2ccc(OCc3cccc(F)c3)c(Cl)c2)cc1	3.64	1.94	8.1	-0.01	-1.74	4.78	3.99	4.21	3.42	-3.06	-1.01	0.78	1.25	2.69	2.94	3.21	3.62
